Reference: PubChem BioAssay (NCI)
About 83,000 compounds went through this panel and 20% of them were active in at least one assay; those are over-represented in the sample as a whole.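 Single-dose data. Exposure time 48 hours. Values below 10 considered active.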 A number with no mark means an inactive call. Activity calls are given as the source filed them.

Tests used:
Experiment in all cases: NCI-60 one-dose screen, 48 h (100 = growth as untreated, 0 = no growth, -100 = all killed)
Conditions in all cases: 10 µM unless noted
HCT-15 colon = test system: HCT-15 colon
HT29 colon = test system: HT29 colon
SNB-75 CNS = test system: SNB-75 CNS
SNB-19 CNS = test system: SNB-19 CNS
U251 CNS = test system: U251 CNS
SK-MEL-5 melanoma = test system: SK-MEL-5 melanoma
UACC-62 melanoma = test system: UACC-62 melanoma
LOX IMVI melanoma = test system: LOX IMVI melanoma
SK-MEL-28 melanoma = test system: SK-MEL-28 melanoma

| SMILES | growth (HCT-15 colon) | growth (HT29 colon) | growth (SNB-75 CNS) | growth (SNB-19 CNS) | growth (U251 CNS) | growth (SK-MEL-5 melanoma) | growth (UACC-62 melanoma) | growth (LOX IMVI melanoma) | growth (SK-MEL-28 melanoma) |
| --- | --- | --- | --- | --- | --- | --- | --- | --- | --- |
| O=C(NCCN1CCOCC1)Nc1ccc(-c2cc3c(Nc4ccc(Oc5cccc(C(F)(F)F)c5)c(Cl)c4)ncnc3s2)cc1 | -56.2% (active) | -69.2% (active) | -48.4% (active) | 43.1% | 0.383% (active) | -90.9% (active) | -40.3% (active) | -86.6% (active) | -49.8% (active) |
| Cc1ccc(O)c(N2C(=NCc3ccco3)NS(=O)(=O)c3cnccc32)c1 | 112% | 111% | 106% | 110% | 100% | 118% | 96.7% | 103% | 107% |
| COc1ccc(S(=O)(=O)N2CCCCCC2)cc1NC(=O)c1[nH]c(C)c2c1CCCCC2=O | 12.8% | 16.8% | 4.93% (active) | 38.2% | 29.9% | -43.8% (active) | 15.8% | -33.6% (active) | 49.8% |
| CCOC(=O)c1sc2nc(-c3cccc(OC)c3)nc(N3CCOCC3)c2c1C | 96.4% | 89.9% | 95.3% | 89.1% | 86.9% | 85.5% | 75.6% | 94% | 101% |
| Cc1[nH]c(-c2cc(N)ccc2Cl)c2c1C(=O)CCCC2 | 17.7% | 12.8% | 1.7% (active) | 35.6% | 38.5% | 1.73% (active) | 15.7% | 3.58% (active) | 59.1% |
| O=C(CCCCC(=O)N/N=C\c1ccccc1O)N/N=C\c1ccccc1O | 21% | 69.1% | 69.6% | 38.9% | 26.4% | -14.9% (active) | 13.5% | 26.2% | 48.3% |
| OC(COc1cccc2ccccc12)CN1CCN(c2ccccc2Cl)CC1 (configuration not stated) | 99% | 85.7% | 86.7% | 83.4% | 97.8% | 90.7% | 93.9% | 92.6% | 112% |
| CN(C)[C@@H]1C(=O)C(C(=O)NCc2nc3[nH]cnc(=S)c3[nH]2)=C(O)[C@@]2(O)C(=O)C3=C(O)c4c(O)cccc4[C@@](C)(O)[C@H]3C[C@@H]12 | 76.7% | 64.3% | 61.8% | 84.1% | 96% | 75.5% | 25.5% | 12.4% | 118% |
| Nc1ccc(-c2cc3c(NCc4ccccc4)ncnc3s2)cc1 | 82.2% | 103% | 89.2% | 73.6% | 82.4% | 55.7% | 71.8% | 84.2% | 92.3% |
| CCOc1nc(-c2ccccc2)cc2c(O)c(C(=O)O)[nH]c(=O)c12 | 106% | 104% | 81.3% | 94.3% | 104% | 90.6% | 110% | 95.2% | 138% |
| O=C1/C(=C/c2ccccc2)SC(=S)N1CCc1ccc(O)cc1 | 100% | 102% | 81.1% | 90.4% | 97.3% | 97% | 77% | 89.2% | 103% |
| COc1ccc(C(=O)COc2ccc(/C=C3\COc4ccc(OC)cc4C3=O)cc2)cc1 | 77.5% | 93% | 91.7% | 101% | 84.3% | 74.2% | 85.1% | 80.7% | 94.5% |
| COc1ccc2c(c1)O/C(=C\c1cccc(OCC(=O)Nc3nc4c(s3)CCCC4)c1)C2=O | 84.8% | 84.7% | 29.3% | 76.1% | 73.1% | 97.9% | 76.1% | -100% (active) | 114% |
| O=C1c2cccc3cccc(c23)C(=O)N1CCCCN1CCN(CCCCOc2ccc(-c3nc4ccc(N5CCOCC5)cc4[nH]3)cc2)CC1 | 87.8% | 83.3% | 84.8% | 89.4% | 74.6% | 89.2% | 92.8% | 93.7% | 81.5% |
| Cc1cc2c3ccccc3ccc2[n+]2ccccc12 | 105% | 69% | 14.6% | 4.52% (active) | 6.05% (active) | -44.8% (active) | 59.8% | 74.4% | 14.9% |
| C=CCSSc1ncnc2c1ncn2C1OC(CO)C(O)C1O (configuration not stated) | 47.9% | 28.6% | 39.7% | 88.1% | 80% | 61.1% | 18.4% | 8.74% (active) | 109% |
| CC(O)CN(CC(C)O)c1ccc2c(c1)Cc1cc([N+](=O)[O-])ccc1-2 (configuration not stated) | 83.5% | 103% | 87.5% | 98.9% | 102% | 103% | 95.7% | 96.2% | 109% |
| CN(C)CCCNc1c2ccccc2nc2ccccc12 | 94.1% | 82.8% | 66.9% | 90.5% | 77.1% | 93.2% | 105% | 96.3% | 103% |
| COc1ccc(-n2nc(C)c3c(Nc4ccc(NC(=O)Nc5cc(C(F)(F)F)ccc5F)cc4)ncnc32)cc1 | 8.66% (active) | 1.92% (active) | 25.8% | 34.8% | 12.9% | 46% | 19.6% | -90.5% (active) | 48.6% |
| O=C1c2ccccc2C(=O)c2c(N=Nc3[nH]c(=S)[nH]c3O)cccc21 | 23.2% | 9.93% (active) | -20.2% (active) | 28.9% | 12.8% | 13.8% | 32.5% | 34.1% | 52% |
| Cc1ccc(C(SCC(N)C(=O)O)(c2ccccc2)c2ccc(C)cc2)cc1 (configuration not stated) | 20.1% | 1.66% (active) | 16.8% | 36.5% | 7.96% (active) | 16.7% | 13.6% | 41.7% | 30% |
| NS(=O)(=O)c1ccc(CN=C2NC(=O)S/C2=C\c2ccc(Br)cc2)cc1 | 103% | 105% | 89.1% | 97.7% | 97.9% | 99.2% | 93.3% | 100% | 100% |
| COc1ccc(C(=O)COc2cccc(/C=C3\CSc4ccccc4C3=O)c2)cc1 | -54.1% (active) | -88.2% (active) | 91.6% | 63.6% | -86.7% (active) | -75.8% (active) | -72% (active) | -100% (active) | -62.3% (active) |
| Cn1cc(-c2nonc2-c2c[nH]c3ccc(F)cc23)c2cccnc21 | 62.3% | 99.3% | 56.3% | 90.2% | 84.4% | 78.2% | 64.4% | 85.3% | 98.4% |
| Cn1cc(C(=O)c2nc(-c3c[nH]c4ccc(Br)cc34)no2)c2cc(F)ccc21 | 92.1% | 102% | 74.8% | 99.1% | 100% | 83.8% | 78% | 95.4% | 105% |
| C=C1c2nc3ccccc3n2C=C(c2ccc(OC)cc2)N1Cc1ccccc1 | 73.8% | 73.2% | 109% | 79.3% | 80.5% | 87.1% | 88.6% | 91.1% | 119% |
| Cc1cc(C)nc(SC2=C(Nc3ccc(O)cc3)C(=O)N(Cc3ccccc3)C2=O)n1 | 89.5% [40 µM] | 119% [40 µM] | 89.8% [40 µM] | 85.1% [40 µM] | 91.9% [40 µM] | 82.4% [40 µM] | 68.4% [40 µM] | 82.8% [40 µM] | 112% [40 µM] |
| COC(=O)c1ccc2oc(NC(=O)c3ccc(Nc4ccc([N+](=O)[O-])cc4C)c([N+](=O)[O-])c3)nc2c1 | 104% | 96.8% | 97.5% | 99% | 101% | 93.6% | 100% | 99.7% | 108% |
